# Assay results: ChEMBL document CHEMBL3988442, “University of Dundee, Small-Polar-MMV Screening Library” (2021)
# The campaign covered roughly 38,000 compounds. About 1,200 (3.2%) showed an effect of 50% or more. The median lay at about -58%. For the sample, strong results were picked, then their nearest neighbours and some compounds at random.
# System: Plasmodium falciparum
# Assay: Calibr Malaria Delayed Death Assay SOP
# Format: functional, organism-based
# Parameters: scale not given: in the data most compounds retested in dose-response had high values
# Settings: concentration 4.99e-06 (unit not given; other assays of the set use mol/L)
row,SMILES,Percent Effect [%]
1,CN(C)CC(=O)N1CCc2ncnc(-c3cncnc3)c2CC1.O=C(O)C(F)(F)F,-41.61
2,O=C(c1ccccc1)N1CC[C@H]2C[C@H](c3nccs3)O[C@@H]2C1,-4.41
3,COc1ccccc1C1(CNCc2cccc(O)c2)CCOCC1,82.33
4,CCc1nc(CN(C)C2CCN(CCCOc3ccccc3)C2)no1 (stereo not given),-2.481
5,CN1CCOC(CNCC(=O)NCCC2=CCCCC2)C1 (stereo not given),-80.77
6,CN(C)CC1CSCCCN1C(=O)c1ccc(C(C)(C)C)cc1 (stereo not given),0.9343
7,O=C(NCc1cc2n(n1)CCCNC2)C1(c2ccc(Cl)cc2)CCC1,-15.95
8,CN(C)C(=O)CCS(=O)(=O)Cc1cc(Cl)c2c(c1)OCO2,-99.04
9,CC(=O)N1CCCC1c1cccc(Cc2ccccc2Cl)n1 (stereo not given),-62.89
10,CCc1c(C)sc2nc3n(CC(N)=O)nc(SC)n3c(=O)c12,-38.8
11,Cc1ccc(S(=O)(=O)N2CCC(O)(CN(C)C)C2)cc1 (stereo not given),49.75
12,Cc1[nH]nc(CCC(=O)N2CCc3c(nc[nH]c3=O)C2)c1C,-169.9
13,CCc1cnc(N)nc1NCCC(=O)NC1CCCCC1,-82.55
14,Cc1cc(NC(=O)CCN2CCCCC2Cn2cccn2)no1 (stereo not given),-23.88
15,CN(C)c1ncc(CNC(=O)Nc2ccccc2F)n1C,-31.3
16,CO[C@H]1CN(C(=O)c2ccnnc2)[C@@H]2COC[C@H]12,-17.32
17,Nc1nc2c(c(NC(=O)Nc3ccc(Cl)c(Cl)c3)n1)CCCC2,-65.1
18,COc1ccc(C(NCc2cccc(C#N)c2)C2CC2)cc1 (stereo not given),47.49
19,COCCN1CCCCC12CC(=O)N(c1ccccc1OC)C2.O=C(O)C(F)(F)F (stereo not given),-87.11
20,Cc1ccc(C(CNCc2nccn2C)N2CCOCC2)s1 (stereo not given),-32.15
21,Cn1ccnc1NC[C@@H]1CCC[C@@H]2CN(Cc3nccs3)C[C@@H]21.O=C(O)C(F)(F)F,-64.87
22,CCc1c(C)sc2c1c(N)nc(=O)n2CCCN(C)C,-156.5

row,SMILES,Percent Effect [%]
1,CC(C)c1nn(C)c(N(C)C)c1CNC1CCOc2ccccc21 (stereo not given),-13.52
2,CCS(=O)(=O)N1CCC2(CC1)c1ncc(-c3cccnc3)n1CCN2C,-142.7
3,COc1ccnc(N2CCC(OCCN3CCCCC3)C2)n1 (stereo not given),51.05
4,CS(=O)(=O)N1CCC(CNC(=O)C2CCC2)CC1,-20.15
5,CN(C)c1cc(CNC(=O)c2n[nH]c(=O)c3ccccc23)ccn1,-121.9
6,Cc1ccc(CN(CCN(C)C)C(=O)Nc2ccc(C)c(C#N)c2)s1,40.03
7,CC(C)[C@H](NC(=O)NC1CCS(=O)(=O)C1)C(=O)NCc1ccc(Cl)cc1 (stereo not given in full),-111.5
8,Cc1nonc1OCCNC(=O)CCCc1ccc(Cl)cc1,-154.2
9,CN(CCOCC1CC1)C(=O)Nc1ccc([S+](C)[O-])cc1 (stereo not given),-126.1
10,Cc1noc([C@H]2COC[C@H]3CN(C(=O)Cc4cccs4)C[C@H]32)n1,-60.46
11,CNC(=O)CN1CCC(OCc2ccc(Cl)c(Cl)c2)CC1,0.3675
12,CNS(=O)(=O)c1cccc(C(C)NCc2ccccc2)c1 (stereo not given),57.8
13,O=C(c1cccnc1O)N(CCO)Cc1cc(Br)ccc1F,-29.02
14,O=C(c1cnn[nH]1)N(CCCO)Cc1cccnc1,-126.7
15,CC(C)CC(=O)NS(=O)(=O)c1ccc2c(c1)OCCCO2,-13.67
16,O=S(=O)(Cc1ccccc1F)Cc1nnnn1C1CC1,-164.7
17,CCOCC1CC2(CCN(C(=O)c3ccc4ccccc4n3)CC2)CO1.O=C(O)C(F)(F)F (stereo not given),2.806
18,Cc1cccc(Nc2nccnc2C2CCCN(CC(=O)N(C)C)C2)n1 (stereo not given),-114.3
19,CCS(=O)(=O)NCCNCc1ccc(Cl)c2cccnc12,60.34
20,COc1ccccc1N1CCC(CNCc2c(C)nn(C)c2OC)C1 (stereo not given),51.83
21,CN(Cc1ccccc1)c1ncccc1CNC1CN2CCC1CC2 (stereo not given),62.39
22,CCCc1ccc(CN2CCC3(CC2)CNC(=O)C3)o1,20.41

row,SMILES,Percent Effect [%]
1,CCOc1ccc(CNCCCn2ccnc2)cc1Br,79.67
2,NC(=O)C1CCN(CCCNC(=O)Nc2nncs2)CC1,-69.85
3,O=C(NCc1c[nH]c(=O)[nH]c1=O)C1CCOc2ccccc2C1 (stereo not given),-114.6
4,O=C(C1CCCO1)N1CCC2(CC1)COCCN(Cc1cccnc1)C2.O=C(O)C(F)(F)F.O=C(O)C(F)(F)F (stereo not given),-101.1
5,CCCC(=O)N1CCC2(CC1)CC(NC(C)=O)c1ccccc1O2 (stereo not given),-58.82
6,CCC[C@H]1CN(Cc2cscn2)C[C@@H]1NC(=O)C1(COC)CCC1,-24.11
7,CCn1nnc2c1C(COCCN(C)C)CN(Cc1ccc(C)s1)C2.O=C(O)C(F)(F)F.O=C(O)C(F)(F)F (stereo not given),60.03
8,CCN(CC)c1nc(C)cc(C(=O)Nc2ccc(Br)cc2)n1,-6.909
9,Cc1csc2c(=O)n3c(nc12)CCN(C(=O)c1ccnn1C)CC3,-147.1
10,CN(C)C(=O)c1nn(C)c2c1CN(Cc1cccs1)C2.O=C(O)C(F)(F)F.O=C(O)C(F)(F)F,-31.31
11,COc1ccc2ccccc2c1CNCC1CCS(=O)(=O)C1.Cl (stereo not given),66.1
12,Cc1cc(-c2cnn(CCNC(=O)Cc3ccccn3)c2C2CC2)on1,-41.77
13,CCn1nc2c(cc1=O)CN(c1ncnc3sccc13)CC2,2.158
14,COCCN1C[C@@H]2[C@@H](OC)CCN(Cc3ccsc3)[C@@H]2C1.O=C(O)C(F)(F)F.O=C(O)C(F)(F)F,66.72
15,COc1ccc(-c2csc3c2c(N)nc(=O)n3CCCN(C)C)cc1,54.04
16,COc1cccc(CNCc2cccc(Cl)c2)c1O,84.59
17,O=C1CCCN1CCC1CCN(C2CCC3(CCNCC3)CC2)CC1,-113.8
18,Cc1nc(C)c(CC(=O)N2C[C@H]3CC[C@@H]2CN(c2cnccn2)C3)s1,-79.94
19,COCCN1C(=O)CC[C@@H]2[C@H]1CCN2S(=O)(=O)c1cccs1,-44.47
20,CCN1CCn2c(C)cnc2C12CCN(C(=O)Cc1ccccc1)CC2.O=C(O)C(F)(F)F.O=C(O)C(F)(F)F,-58.2
21,CCc1ccc(OCC(O)CN2CCN(CCO)CC2)cc1.Cl.Cl (stereo not given),-114.3
